Screening data as filed in PubChem BioAssay.
The list is not random: actives were taken first. Their share in the collection is about 3.6%.
AmpC inh detg: qHTS Inhibitors of AmpC Beta-Lactamase (assay with detergent). P00811. actives 0.041% (n = 370,000). AID 485294, 2010. AmpC hydrolysis of nitrocefin, absorbance 480 nm, 0.01% Triton. Potency, µM (top dose mostly 114 µM), most hits filed as inhibitors; further: nearly all actives have a fitted effect of over 25% in size
Target sequence (P00811 whole entry, looked up): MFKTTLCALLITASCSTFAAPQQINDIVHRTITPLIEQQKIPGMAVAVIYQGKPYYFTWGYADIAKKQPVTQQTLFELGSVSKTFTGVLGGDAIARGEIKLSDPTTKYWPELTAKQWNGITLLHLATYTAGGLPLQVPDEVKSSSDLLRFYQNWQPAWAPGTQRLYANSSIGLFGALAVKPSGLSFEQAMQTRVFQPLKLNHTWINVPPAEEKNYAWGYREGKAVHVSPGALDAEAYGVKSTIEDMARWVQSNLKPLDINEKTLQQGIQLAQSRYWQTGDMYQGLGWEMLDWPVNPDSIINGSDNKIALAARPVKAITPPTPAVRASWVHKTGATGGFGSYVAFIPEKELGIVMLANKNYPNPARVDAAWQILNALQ
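20 mM phosphate pH 7.0 + 0.01% (detergent screen) or 0.0001% Triton X-100; 5.3 nM AmpC reagent; cpd preinc 15 min RT; nitrocefin (800 uM stock) to start; A480 q20 s × 4 min; Activity was normalised to no-enzyme and no-compound control wells.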
Giardia FBPA inh-1: qHTS Assay for Inhibitors of Fructose-1,6-bisphosphate Aldolase from Giardia Lamblia. A8B2U2. purified Giardia FBPA. Potency, µM (top dose mostly 59.6 µM), actives largely listed as inhibitors. actives 0.71% (n = 290,000). AID 2451, 2010; further: nearly all actives have a fitted effect of over 55% in size
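Giardia FBPA (40 nM reagent) was preincubated 10 min at RT with compound (up to 57.5 uM final), then substrate plus GAPDH/TPI/NAD/arsenate coupling system with diaphorase/resazurin was added; resorufin fluorescence (525/598 nm) was read after 20 min.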
AmpC no deterg: qHTS Inhibitors of AmpC Beta-Lactamase (assay without detergent). P00811. AmpC nitrocefin hydrolysis, absorbance 480 nm, 0.0001% Triton. Potency, µM (series often up to 57.1 µM), usual class: inhibitors. actives 0.52% (n = 330,000). AID 485341, 2010; further: nearly all actives have a fitted effect of over 20% in size
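AmpC (5.3 nM in the dispensed reagent) in 20 mM phosphate pH 7.0 with 0.01% (detergent screen) or 0.0001% Triton X-100 was preincubated with compounds for 15 min at room temperature. Nitrocefin was then added from an 800 uM solution, and hydrolysis was followed at 480 nm.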
Sm TGR inh: qHTS Assay for the Inhibitors of Schistosoma Mansoni Peroxiredoxins | AID 485364, 2010 | Potency, µM (top dose mostly 114 µM), usual class: inhibitors | actives 3% (n = 360,000) | purified TGR, DTNB reduction, TNB absorbance 405 nm | Schistosoma mansoni thioredoxin glutathione reductase (TGR), Q962Y6; further: nearly all actives have a fitted effect of over 60% in size
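Kinetic colorimetric format: TGR-catalysed, NADPH-driven DTNB reduction monitored via TNB absorbance. Enzyme dispensed at 20 nM; compound exposure 15 min at room temperature before reaction start.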
Giardia growth: qHTS Assay for Inhibitors of Fructose-1,6-bisphosphate Aldolase from Giardia Lamblia: Giardia lamblia growth inhibition | shares compounds with Giardia FBPA inh-1 | Giardia lamblia trophozoite growth inhibition | Potency, µM (highest dose often 57.5 µM), most hits filed as inhibitors | actives 5% (n = 1,500);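 further: trophozoites exposed to compound for 48 h at 37 °C; nearly all actives have a fitted effect of over 70% in size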
Mammalian tox: qHTS Assay for Inhibitors of Fructose-1,6-bisphosphate Aldolase from Giardia Lamblia: Mammalian cellular toxicity; actives 4% (n = 1,500); Potency, µM (doses to about 57.5 µM), usual class: inhibitors; mammalian cell viability counter-screen, qHTS; AID 2786, 2010; shares compounds with Giardia FBPA inh-1;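 further: Chinese hamster ovary cells used as mammalian cytotoxicity surrogate; viability measured as cellular ATP by luminescence; compound exposure lasted 48 h before reading; nearly all actives have a fitted effect of over 60% in size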
Giardia FBPA inh-2: qHTS Assay for Inhibitors of Fructose-1,6-bisphosphate Aldolase from Giardia Lamblia: Primary screen confirmation; shares compounds with Giardia FBPA inh-1; purified Giardia aldolase enzyme activity, qHTS; Potency, µM (titrated, usually from 57.5 µM), hits mostly inhibitors; actives 5% (n = 1,500); AID 2787, 2010; further: nearly all actives have a fitted effect of over 45% in size
Rabbit aldolase: qHTS Assay for Inhibitors of Fructose-1,6-bisphosphate Aldolase from Giardia Lamblia: Rabbit FBPA Selectivity; shares compounds with Giardia FBPA inh-1; Rabbit muscle FBPA enzyme inhibition, selectivity counter-screen; Potency, µM (highest dose often 57.5 µM), hits mostly inhibitors; actives 4% (n = 1,500); AID 2794, 2010; further: nearly all actives have a fitted effect of over 60% in size
Target sequence (P00883 whole entry, looked up): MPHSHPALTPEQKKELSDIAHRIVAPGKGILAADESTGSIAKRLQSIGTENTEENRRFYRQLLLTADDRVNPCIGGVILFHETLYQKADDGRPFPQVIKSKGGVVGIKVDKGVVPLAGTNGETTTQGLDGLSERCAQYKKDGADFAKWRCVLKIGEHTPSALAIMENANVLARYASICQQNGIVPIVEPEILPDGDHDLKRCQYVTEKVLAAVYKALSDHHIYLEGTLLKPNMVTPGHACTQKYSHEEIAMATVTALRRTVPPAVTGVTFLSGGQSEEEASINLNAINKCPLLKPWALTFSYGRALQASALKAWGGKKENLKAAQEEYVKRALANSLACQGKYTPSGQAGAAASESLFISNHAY
GAPDH coupling: qHTS Assay for Inhibitors of Fructose-1,6-bisphosphate Aldolase from Giardia Lamblia: Coupling assay counterscreen confirmation. shares compounds with Giardia FBPA inh-1. GAPDH coupling enzyme counterscreen, biochemical, qHTS. Potency, µM (doses to about 57.5 µM), actives largely listed as inhibitors. actives 6% (n = 1,500). AID 2795, 2010; further: nearly all actives have a fitted effect of over 55% in size
Hits are given with their value; – = inactive; ? = inconclusive; · = not tested or not shown; [ ] = remark or other dose. The call rests on the fitted dose curve; in most records, active means well fitted curve in the direction sought with a large enough effect; inconclusive means small, poorly fitted or top-dose-only effect, or another doubt; inactive means no such curve, though single readings can be large; an effect the other way counts as inactive or inconclusive.

SMILES | AmpC inh detg | Giardia FBPA inh-1 | AmpC no deterg | Sm TGR inh | Giardia growth | Mammalian tox | Giardia FBPA inh-2 | Rabbit aldolase | GAPDH coupling
CCN(c1ccccc1)S(=O)(=O)c1cc(NC(=O)CN2CCN(C)CC2)ccc1Cl | · | · | – | · | · | · | · | · | ·
Cn1ccc2cc(-c3ccc4ncnc(NCc5cccnc5)c4c3)ccc21 | ? | · | – | – | · | · | · | · | ·
O=C(Cc1ccccc1)N1CCN(CCCc2ccccc2)CC1 | – | 25.1µM | – | – | – | – | – | – | –
CC(C)C(=O)OC/C(O)=C(\C#N)c1nc2ccccc2[nH]1 | – | 20µM | – | – | –[10.4 µM] | – | – | – | –
O=S(=O)(Nc1ccc(Cl)cc1)c1ccc(N2CCOCC2)c(NC(=S)NCCN2CCOCC2)c1 | – | 5µM | – | – | – | – | ? | 40µM | 40µM
CCOC(=O)Cc1c[nH]c(=S)[nH]c1=O | – | 17.7µM | – | – | –[10.4 µM] | – | – | – | –
Cc1ccc(OCCCN2CCOCC2)cc1 | ? | 20µM | – | – | ? | – | – | – | –
Nn1c(SCC(=O)Nc2cccc(C(F)(F)F)c2)nncc1=O | – | 25µM | – | – | –[10.4 µM] | – | – | – | –
Cc1ccc(NC(=O)CNCc2ccccc2Cl)cc1S(=O)(=O)N(C)C | – | 22µM | – | – | ? | – | – | – | –
Cc1cc(O)c(C(C)C)cc1N=Cc1cc([N+](=O)[O-])ccc1O | – | ? | – | ? | – | ? | 9.19µM | 13µM | 16.3µM
Cc1ccc(-n2nc3c(=S)[nH]nc(C)c3c2C)cc1 | – | 25µM | – | – | – | – | – | – | –
Cc1nc2[nH]c(=O)[nH]c(=O)c2[nH]1 | · | – | · | · | · | · | · | · | ·
COc1ccc(OCCN(C)CC(=O)Nc2c(C)cccc2C)cc1 | – | 14µM | – | – | –[10.4 µM] | – | – | – | –
c1ccc2nc3c(cc2c1)CCCCC3 | – | – | – | – | · | · | · | · | ·
COc1cc(C(=O)O[C@H]2C/C(C)=C/CC/C(C)=C/[C@@H](O)C2C(C)C)ccc1O (stereo partly specified) | · | – | · | · | · | · | · | · | ·
CCOC(=O)C1CCCN(CC(=O)c2ccc(F)cc2)C1 (stereo unspecified) | – | 15.8µM | – | 17.8µM | – | – | – | – | –
O=C(CNCc1cccnc1)Nc1cc(C(F)(F)F)ccc1N1CCOCC1 | – | 7.92µM | – | – | ? | – | – | – | –
O=C1/C(=C\c2ccco2)SC(=S)N1c1ccc(O)cc1 | – | ? | ? | ? | · | · | · | · | ·
C[C@@]12CC(=O)C3=C(CCCC3=O)N1CCc1ccccc12 | · | – | · | · | · | · | · | · | ·
Fc1ccccc1N1CCN(c2ncnc3nc[nH]c23)CC1 | – | – | – | – | · | · | · | · | ·
Cc1cc(C(=O)COc2ccc3ccc(=O)oc3c2)c(C)n1C | – | – | – | – | · | · | · | · | ·
Cc1noc(C)c1-c1ccc2ncnc(NCc3ccc4c(c3)OCO4)c2c1 | · | – | · | · | · | · | · | · | ·
O=C(CCN1CCN(CCO)CC1)N1c2ccccc2Sc2ccc(C(F)(F)F)cc21 | ? | 7.9µM | – | – | – | – | – | – | –
COC(=O)c1c(-c2ccc(Cl)cc2)noc1N1CCN(c2cccc(C(F)(F)F)c2)CC1 | – | · | · | – | · | · | · | · | ·
Cc1cc(C)nc(N/N=C/C2=C(O)CC(c3ccc(F)cc3)CC2=O)n1 (stereo unspecified) | – | – | – | – | – | ? | – | – | –
SMILES | AmpC inh detg | Giardia FBPA inh-1 | AmpC no deterg | Sm TGR inh | Giardia growth | Mammalian tox | Giardia FBPA inh-2 | Rabbit aldolase | GAPDH coupling
Cc1ccc(CN2CCCC(C(=O)N3CCCC3)C2)cc1 (stereo unspecified) | – | 25.1µM | – | – | –[10.4 µM] | – | – | – | –
O=C(CCN1C(=O)/C(=C/c2ccccc2)SC1=S)NC1CCS(=O)(=O)C1 (stereo unspecified) | – | · | – | – | · | · | · | · | ·
O=[N+]([O-])c1cc(-c2nc(-c3ccccc3)no2)ccc1N1CCOCC1 | – | · | · | – | · | · | · | · | ·
Cc1ccc(Nc2cc(C)nn2-c2nc(C)cc(=O)[nH]2)cc1 | ? | – | – | – | ? | 2.91µM | – | – | –
COc1ccc2c(c1)C(SCC(=O)NCCc1ccc(Cl)cc1)CC(C)(C)O2 (stereo unspecified) | – | – | – | – | · | · | · | · | ·
CC(C)(C)NNC(=S)Nc1ccc(S(=O)(=O)N2CCOCC2)cc1 | – | 22.3µM | – | ? | –[10.4 µM] | – | – | – | –
C=CCNC(=S)/C(=C(\[O-])c1ccc(Cl)cc1)[n+]1ccccc1 | – | 13µM | – | ? | – | – | – | – | –
O=C(CN1CCCCC1)NCC(=O)Nc1ccc(F)c(F)c1F | – | · | – | – | · | · | · | · | ·
COC(=O)CC1C(=O)NCCN1C(=S)NC(=O)c1sc2ccccc2c1Cl (stereo unspecified) | ? | 16µM | –[2.29 µM] | – | – | – | – | – | –
Cc1cccc(NCc2nnc3n2CCCCC3)c1C | – | · | · | – | · | · | · | · | ·
C/C(=N\Nc1ccc2nncn2n1)c1ccco1 | – | – | – | – | · | · | · | · | ·
O=C(Cc1ccccc1)N1CCN(Cc2ccc(F)cc2)CC1 | ? | 28.2µM | – | – | –[10.4 µM] | – | – | – | –
CC(C)c1ccc(S(=O)(=O)N2CCN(CC(=O)c3ccc(O)c(O)c3)CC2)cc1 | ? | 13µM | – | 25µM | – | ? | ? | – | –
N#Cc1c(N)oc(-c2ccccc2)c1-c1ccccc1 | – | – | – | – | · | · | · | · | ·
C(=N\Nc1ccc2nncn2n1)/c1ccccn1 | – | 14.1µM | – | – | – | ? | – | – | –
CC(=O)Nc1cccc(C(=O)OCc2csc(CC(=O)Nc3ccccc3C)n2)c1 | ? | · | – | – | · | · | · | · | ·
C=CCNC(=S)NNC(=O)c1ccco1 | – | ? | – | · | · | · | · | · | ·
